{
  "source": "PubChem BioAssay AID488900",
  "about": "(National Center for Advancing Translational Sciences (NCATS), 2010)",
  "note": "Inconclusive results are not listed. Unmarked numbers belong to inactive results. Calls of active or inactive are those of the source. Calls come from the whole dose curve; as a rule, active = well fitted curve in the direction sought with a large enough effect; inconclusive = small, poorly fitted or top-dose-only effect, or effect the other way, or another doubt; inactive = no such curve, though single readings can be large or run the other way.",
  "data": [
    {"experiment": "Secondary Assay for lipid storage modulators: Hela cell LDSA assay for probe SAR", "conditions": "HeLa lipid droplet accumulation, BODIPY 493/503 cytometry, oleate-fed; series mostly up to 46.1 µM; activity change, negative = less lipid storage: at the top concentration", "from_the_text": "NIH Molecular Libraries Probe Production Centers Network [MLPCN] NIH Chemical Genomics Center [NCGC] MLPCN Grant: 1 R03 MH085686-01 Assay Submitter (PI): Beller, Mathias; Max-Planck-Institut fur Biophysikalische Chemie NCGC Assay Overview: Storing lipids as a reservoir for energy or the anabolism of elementary metabolites is a common feature of probably all cells and is conserved from bacteria to humans. The universal cellular lipid storage organelle is the so-called lipid storage droplet (LD). Although ubiquitous, LDs share a simple structure composed of a hydrophobic core that harbors the storage lipids, which is shielded by a droplet-specific phospholipid monolayer to which proteins are attached. The current model of LD biogenesis involves an incorporation of the lipid core into the membrane leaflets of the endoplasmic reticulum (ER) followed by a subsequent budding-like maturation of a LD, which ultimately pinches off. Once released, LD volume can increase by localized lipogenesis or fusion of existing droplet. Storage lipids are re-mobilized enzymatically by lipase activity. Lipase regulation in the adipocyte is heavily studied and involves multiple components including catecholamine signaling, the LD-associated proteins Perilipin and comparative gene identification (CGI-58) and at least two lipases named hormone sensitive lipase (HSL) and adipocyte triglyceride lipase (ATGL). LD regulation outside of the adipocyte is poorly understood and only few components are known. However, there is an urgent need to learn more about ectopic fat depots as mislocalized storage of lipids, for example in the liver or muscle, is an eminent health problem associated with insulin resistance or the metabolic syndrome.\nNCGC Assay Protocol Summary: The assay was performed with Hela cells, using an oleic acid feeding protocol similar to the S3 assay. We dispensed 4 uL of cells to give 700 cells/well into Greiner bio-one 1,536-well plates (black walled, clear bottom). Triacsin C (Sigma-Aldrich T-4540), an inhibitor of long-chain fatty acyl CoA synthetase that blocks synthesis of triglycerides, was used as a positive control for lipid under-storage using a final concentration of 20 uM. The orexin antagonist, SB408124 - previously identified to stimulate lipid over-storage, was used as a positive control for lipid over-storage using a final concentration of 20 uM. A total of 23 nL of compound solution of different concentrations were transferred to the assay plates using a Kalypsys pin tool equipped with a 1,536-pin array containing 10-nL slotted pins (FP1S10, 0.457-mm diameter, 50.8 mm long; V&P Scientific). One microliter of oleic acid was added (400 uM final concentration), and the plate was lidded with stainless steel rubber gasket lined lids containing pinholes. After 18-24 h incubation at […] and 95% humidity, 4 uL of the dyes BODIPY 493/503 (Molecular Probes) and the Cell Tracker Red CMTPX dye (Molecular Probes) were added to the wells to stain lipid droplets and enumerate cell number, respectively. Fluorescence was detected by excitation of the fluorophores with a 488-nm laser on an Acumen Explorer (TTP Lab Tech). The total intensity in channel 2 (500-530 nm) reflected lipid droplet accumulation. Cells were detected using channel 3 (575-640 nm) with 5-um width and 100-um depth filters. The ratio of the number of objects in PMT channel 2 over the number of objects in PMT channel 3 was also calculated. Percent activity was computed relative to an internal control (100% inhibited lipid droplet deposition due to the presence of 20 uM Triacsin C), which was added to 32 wells/plate.", "values": [
      {"smiles": "COc1ccc(CCNC(=O)c2cc3sccc3n2Cc2ccc(Cl)cc2)cc1OC", "activity change, negative = less lipid storage": "0% [at 30.7 µM]"},
      {"smiles": "CCOc1ccc(CCNC(=O)c2cc3sccc3[nH]2)cc1OCC", "activity change, negative = less lipid storage": "8.64%"},
      {"smiles": "O=C(NC1CCCc2c1cnn2-c1cc(F)cc(F)c1)c1cccc2nccnc12", "note": "(stereo not given)", "Potency": "8.65 µM (active)"},
      {"smiles": "CCOC(=O)C1CCN(C(=O)C2(NC(=O)NCc3ccccc3)CCCCC2)CC1", "activity change, negative = less lipid storage": "41.3%"},
      {"smiles": "O=C(NC1CCCc2c1cnn2-c1ccc(F)cc1F)c1ccn[nH]1", "note": "(stereo not given)", "activity change, negative = less lipid storage": "24.7%"},
      {"smiles": "O=C(NC1CCCCC1)NC1(C(=O)N2CCCC2)CCCCC1", "activity change, negative = less lipid storage": "0%"},
      {"smiles": "O=C(Cc1ccccc1)NC1CCCc2c1cnn2-c1ccc(F)cc1F", "note": "(stereo not given)", "activity change, negative = less lipid storage": "-75%"},
      {"smiles": "COc1ccc(-c2cnc(SCC(=O)Nc3nc(C)cs3)n2Cc2ccco2)cc1", "activity change, negative = less lipid storage": "0% [at 30.7 µM]"},
      {"smiles": "COc1ccc(CCNC(=O)c2cc3sccc3n2Cc2ccccc2)cc1OC", "activity change, negative = less lipid storage": "0%"},
      {"smiles": "Cc1ccc(-c2cnc(SCC(=O)Nc3nc(C)cs3)n2Cc2ccco2)cc1", "activity change, negative = less lipid storage": "0%"},
      {"smiles": "CCOc1ccc(CCNC(=O)c2cc3sc(CC)cc3n2C)cc1OCC", "Potency": "0.217 µM (active)"},
      {"smiles": "O=C(NC1CCCc2c1cnn2-c1ccc(F)cc1F)C1CCCCN1", "note": "(stereo not given)", "activity change, negative = less lipid storage": "-20.7%"},
      {"smiles": "O=C(NC1CCCc2c1cnn2-c1ccc(F)cc1F)c1ccccc1", "note": "(stereo not given)", "activity change, negative = less lipid storage": "-2.47%"},
      {"smiles": "COc1ccc(-c2cnc(SCC(=O)Nc3nccs3)n2Cc2ccccc2)cc1", "activity change, negative = less lipid storage": "0%"},
      {"smiles": "CN(C)CC(=O)NC1CCCc2c1cnn2-c1ccc(F)cc1F", "note": "(stereo not given)", "activity change, negative = less lipid storage": "21%"}
    ]}
  ]
}
